Drawing on PubChem BioAssay (NCATS), this text covers Potency and outcome for 7 compounds.

Experiment [1] concerns the target ATP-dependent DNA helicase Q1 (Homo sapiens) (UniProt P46063). Description: qHTS Validation Assay for Inhibitors of RecQ-Like Dna Helicase 1 (RECQ1) (AID 2353). The gist of the method:
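50 nM RECQ1T1 preincubated 15 min with compound in Tris pH 8.0 buffer with MgCl2, DTT, Tween-20 and 2.5 ug/ml poly(dI-dC); started with 200 nM TAMRA/BHQ-2 forked duplex and 2 mM ATP. Unwinding read as fluorescence (525/598 nm), two reads 2 h apart.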

For experiment [2], the target named is RecQ-like DNA helicase BLM (Homo sapiens) (UniProt P54132). Description: qHTS Validation Assay for Inhibitors of Bloom's syndrome helicase (BLM) (AID 2364). The gist of the method:
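BLM 50 nM in 25 mM Tris-HCl pH 8.0, 5 mM NaCl, 2 mM MgCl2, 1 mM DTT, 0.01% Tween-20, 2.5 ug/ml poly(dI-dC); 15 min cpd preinc, RT. Start: 200 nM forked DNA + 2 mM ATP (final). TAMRA read, 2 reads 2 h apart.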
A general note: In qHTS, concentration-response curves come from the screen itself.

For experiment [3], the target named is Ubiquitin carboxyl-terminal hydrolase 2 (Homo sapiens) (UniProt O75604). Put plainly: qHTS Validation Assay for Inhibitors of Ubiquitin-specific Protease USP2a Using CHOP2 as the Reporter (AID 463106). The gist of the method: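 USP2 core (10nM final) was preincubated with compound for 30min at RT in 20mM Tris-HCl pH 8.0, 2mM CaCl2, 2mM beta-mercaptoethanol, 0.05% CHAPS. Ub-CHOP2 and reporter substrate (25nM each) were added, and fluorescence (Ex 485/Em 531nm) was read after 60min.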

Experiment [4] addresses DNA polymerase III PolC-type (Bacillus subtilis (strain 168)) (UniProt P13267). Put plainly: qHTS Validation Assay for the Inhibitors of DNA Replication in Gram-Positive Bacteria (AID 485295).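 Also: reconstituted holoenzyme with PolC plus beta clamp SSB and primase; PicoGreen fluorescence of double-stranded DNA made on primed circular M13 template; series mostly up to about 57 µM.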 The gist of the method: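 First, compound is mixed with the reconstituted replication complex and held at room temperature. Next, circular single-stranded M13Gori with nucleotides starts synthesis. Finally, PicoGreen in EDTA halts the reaction and stains double-stranded product for fluorescence reading.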

The target of experiment [5] is Tumor susceptibility gene 101 protein (Homo sapiens) (UniProt Q99816). Description: qHTS Validation Assay for Iinhibitors of HIV-1 Budding by Blocking the Interaction of PTAP/TSG101 (AID 485342; calls by dose curve). The gist of the method: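 Binding of a FITC-tagged PTAP-motif peptide (50 nM) to the Tsg101 binding domain (10 uM) is monitored by fluorescence polarization. Compounds are pin-delivered before peptide addition, and incubation runs 20 min at room temperature.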

For experiment [6], the target named is Beta-2 adrenergic receptor (Homo sapiens) (UniProt P07550). Put plainly: qHTS validation assay of beta-arrestin-biased ligands of beta2-adrenergic receptor (AID 485366). The gist of the method: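 Tango cells (recombinant beta2-AR with recombinant beta-arrestin; recruitment releases tTA driving luciferase) were treated with compounds titrated up to 46 microM for 18 hr at 37 degrees C. Luminescence gave %Activity, and concentration-response curves were curve-classified.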

Experiment [7] concerns the target Thioredoxin reductase 1, cytoplasmic (Rattus norvegicus) (UniProt O89049). Description: qHTS Assay for Substrates of Mammalian Selenoprotein Thioredoxin Reductase 1 (TrxR1) (AID 488772).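 Also: NADPH fluorescence in the first read after selenite addition and not the 8 min delta; series mostly up to about 57 µM; a drop in NADPH fluorescence below the no-compound background marks a TrxR1 substrate.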 The gist of the method: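 Quantitative HTS in Tris-HCl buffer at pH 7.5 with EDTA and Tween-20, using rat TrxR1, 400 uM NADPH and 400 uM selenite (final). A fall in initial NADPH fluorescence relative to background marked substrate behaviour.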

Experiment [8] has the same target. Put plainly: qHTS Assay for Inhibitors of Mammalian Selenoprotein Thioredoxin Reductase 1 (TrxR1) (AID 488773).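 Also: drop in NADPH fluorescence over an 8 min run after selenite addition; series mostly up to about 57 µM; nearly all actives have a fitted effect of over 40% in size.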 The following applies: Potency: inhibition. The gist of the method:
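Steps: enzyme (90 nM) plus NADPH (400 uM final), 5 min at ~22 deg C; compound added, 15 min; selenite (400 uM final) added; fluorescence followed for 8 min. Concentration-response curves derived from the normalized delta values.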

Experiment [9] concerns the target Flap endonuclease 1 (Homo sapiens) (UniProt P39748). Description: qHTS Validation Assay for the Inhibitors of Human Flap endonuclease 1 (FEN1) (AID 488816). The gist of the method: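 FEN1, dispensed as a 10 nM reagent, was preincubated with pin-transferred compounds for 15 min at room temperature before substrate was added (50 nM final). Plates were read at 0 and 15 min, and a four-parameter Hill equation was fitted to the concentration-response data.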

The target in experiment [10] is M-phase phosphoprotein 8 (Homo sapiens) (UniProt Q99549). Description: qHTS Validation Assay for Inhibitors for MPP8 Chromodomain Interactions with Methylated Histone Tails (AID 488949). Also: nearly all actives have a fitted effect of over 55% in size. Also: potency is read from the fitted curve at half-maximal effect. The gist of the method:
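50 nM MPP8 + 50 nM b-H3K9me3 peptide, PBS pH 7.4/0.01% Tween-20, 30 min RT; + cpd 30 min RT; + AlphaScreen donor/Ni-chelate acceptor beads 10 ug/mL final, 30 min dark; luminescence read.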

Experiment [11] deals with Chromobox protein homolog 1 (Homo sapiens) (UniProt P83916). Put plainly: qHTS Validation Assay for Inhibitors of HP1-beta Chromodomain Interactions with Methylated Histone Tails (AID 488953). Also: nearly all actives have a fitted effect of over 50% in size. Also: potency is read from the fitted curve at half-maximal effect. The gist of the method: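 Measured as loss of AlphaScreen luminescence from streptavidin donor and nickel acceptor beads (10 ug/mL final) bridging HP1-beta and biotin-H3(1-18)K9me3, each 50 nM. Compounds met the preassembled complex for 30 min at RT.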

For experiment [12], the target named is Methanococcus maripaludis chaperonin (MmCpn) (UniProt Q6LX38). Description: High-Throughput Screening for Modulators of Cytosolic Chaperonin Activity: MmCpn Primary Screen (AID 488978).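 Also: 50 nM MmCpn enzyme hydrolysing 30 µM ATP at 37 °C.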 The gist of the method:
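Steps: chaperonin 50 nM final; add compound, 5 min RT; start with ATP, 30 uM final; hold 10 min at 37C; add ADP Transcreener HTRF reagent, 5 min; read ex 320, em 590 and 665 nm.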

A short description of experiment [13]: Cytometric Cell-Based qHTS for Inhibitors of the mTORC1 Signaling Pathway in MEF (Tsc2-/-, p53-/-) Cells (AID 2660).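 Also: percent of cells above a phospho-rpS6 to PI ratio cutoff in each well; series mostly up to about 38 µM.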 The gist of the method: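 Readout: Alexa-488 phospho-rpS6 (Ser235/236) intensity divided by PI intensity, thresholded against 7.5 nM rapamycin wells and reported as % positive cells. PI cell count served as the viability measure. Compound exposure was 24 hrs at 37 degree Celsius.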

A short description of experiment [14]: High Content Imaging Cell-Based qHTS for Inhibitors of the mTORC1 Signaling Pathway in MEF (Tsc2-/-, p53-/-) Cells (AID 2666).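 Also: percent of cells scored positive for phospho-rpS6 Ser235/236 immunostaining by imaging.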 The gist of the method:
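Read-out: % positive cells per well, with thresholds from highest- and lowest-signal wells, based on phospho-rpS6 (Ser235/236) intensity normalized to Hoechst nuclear stain. Cells: Tsc2-/-, p53-/- MEFs carrying empty vector; compound 24 hrs, 37 degree Celsius.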

Experiment [15] is described as follows: Cytometry Cell-Based qHTS for Inhibitors of the mTORC1 Signaling Pathway in MEF cells (AID 2668). Also: potency is read from the fitted curve at half-maximal effect. The gist of the method:
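Tsc2-/-, p53-/- MEFs re-expressing WT Tsc2; cpd 24 hrs, 37 degree Celsius; PFA fix, Alexa-488 p-rpS6 (Ser235/236) Ab 2 hrs RT, PI counterstain; Acumen 488nm scan; p-S6/PI ratio → % positive cells; PI count = viability.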

Experiment [16] in a line: Validation screen for small molecules that induce DNA re-replication in MCF 10A normal breast cells (AID 463097). Also: nearly all actives have a fitted effect of over 60% in size. The gist of the method:
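Image-based qHTS: normal breast cells are incubated with compound for 48 hr, stained with Hoechst, and scanned for total nuclear fluorescence. Compounds raising the fraction of nuclei with elevated DNA content count as re-replication inducers.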

The nature of experiment [17]: qHTS Validation Assay to Find Inhibitors of Chronic Active B-Cell Receptor Signaling (AID 485345; active = well fitted curve in the direction sought with a large enough effect in the main read-out, with a control signal flat, not every such curve was filed as active). The gist of the method:
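TMD8 ABC-DLBCL cells with dox-inducible green luciferase–IκBα fusion and red native luciferase; compounds 46 uM–3 nM, 4 h at 37C with doxycycline in 0.5% FBS IMDM. Green/red ratio normalized to basal and 10 uM MG-132.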

In experiment [18] the target is ATP-dependent 6-phosphofructokinase (Trypanosoma brucei brucei) (UniProt O15648). Put plainly: qHTS Validation Assay to Find Inhibitors of T. brucei phosphofructokinase (AID 485368). The gist of the method: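 Compounds (up to 57 uM, titration series) were pinned into substrate buffer, then 1.25 nM PFK added; after 45 min at room temperature, ADP product was quantified by ADP-Glo luminescence and concentration-response curves fitted.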

A short description of experiment [19]: Quantitative high throughput screen for delayed death inhibitors of the malarial parasite plastid, 96 hour incubation (AID 488745).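 Also: luciferase-expressing P. falciparum in erythrocytes at 2% hematocrit and 0.1% parasitemia; series mostly up to about 29 µM; nearly all actives have a fitted effect of over 70% in size.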 The gist of the method:
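Growth of reporter-bearing P. falciparum in red cells is measured after 96 h with compound, covering two erythrocytic cycles. Luminescence from the integrated luciferase serves as the growth signal.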

A short description of experiment [20]: Quantitative high throughput screen for delayed death inhibitors of the malarial parasite plastid, 48 hour incubation (AID 488752). Also: nearly all actives have a fitted effect of over 65% in size. Also: potency is read from the fitted curve at half-maximal effect. The gist of the method:
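One parasite generation (48 h, 37 C, 5% CO2) of luciferase-reporter P. falciparum in erythrocytes is run with test compound; decreased luminescence indicates inhibited growth.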

Results filed as inconclusive are left out. Active and inactive are the calls of the source. Unless noted, calls follow the shape of the dose curve; as a rule, active = well fitted curve in the direction sought with a large enough effect; inconclusive = small, poorly fitted or top-dose-only effect, or another doubt; inactive = no such curve, though single readings can be large; an effect the other way counts as inactive or inconclusive.

Sequence of Methanococcus maripaludis chaperonin (MmCpn) (Q6LX38 1-543): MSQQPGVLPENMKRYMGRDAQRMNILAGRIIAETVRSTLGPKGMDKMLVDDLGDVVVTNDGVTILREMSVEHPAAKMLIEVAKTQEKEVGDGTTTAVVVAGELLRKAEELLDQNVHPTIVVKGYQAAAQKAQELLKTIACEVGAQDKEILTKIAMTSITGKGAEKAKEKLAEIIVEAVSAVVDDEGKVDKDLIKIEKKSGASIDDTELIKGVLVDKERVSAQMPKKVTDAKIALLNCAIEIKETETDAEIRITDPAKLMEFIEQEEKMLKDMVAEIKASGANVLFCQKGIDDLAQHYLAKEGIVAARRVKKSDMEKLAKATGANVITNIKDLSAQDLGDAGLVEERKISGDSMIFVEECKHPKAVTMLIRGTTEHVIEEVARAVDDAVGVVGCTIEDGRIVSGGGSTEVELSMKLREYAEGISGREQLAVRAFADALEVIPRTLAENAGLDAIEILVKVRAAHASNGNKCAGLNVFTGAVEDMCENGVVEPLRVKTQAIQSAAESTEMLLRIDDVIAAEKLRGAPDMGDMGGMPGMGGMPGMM
Sequence of Ubiquitin carboxyl-terminal hydrolase 2 (Homo sapiens) (O75604 whole entry, looked up): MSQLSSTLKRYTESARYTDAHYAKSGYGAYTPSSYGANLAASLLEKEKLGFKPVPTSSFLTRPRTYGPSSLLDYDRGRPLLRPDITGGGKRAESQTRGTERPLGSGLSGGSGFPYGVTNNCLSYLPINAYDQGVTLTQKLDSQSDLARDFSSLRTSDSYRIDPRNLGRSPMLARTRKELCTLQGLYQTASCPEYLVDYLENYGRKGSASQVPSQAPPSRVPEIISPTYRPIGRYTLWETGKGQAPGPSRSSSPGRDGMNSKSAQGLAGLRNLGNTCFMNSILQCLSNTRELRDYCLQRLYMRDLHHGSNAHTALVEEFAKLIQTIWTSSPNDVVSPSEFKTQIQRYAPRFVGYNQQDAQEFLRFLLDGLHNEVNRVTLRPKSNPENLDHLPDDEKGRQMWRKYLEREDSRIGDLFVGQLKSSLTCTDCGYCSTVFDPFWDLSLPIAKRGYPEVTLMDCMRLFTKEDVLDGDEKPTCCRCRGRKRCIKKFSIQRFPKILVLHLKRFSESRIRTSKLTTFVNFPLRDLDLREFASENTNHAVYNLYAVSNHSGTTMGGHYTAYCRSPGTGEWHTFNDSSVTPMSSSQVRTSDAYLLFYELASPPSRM
Sequence of Thioredoxin reductase 1, cytoplasmic (Rattus norvegicus) (O89049 whole entry, looked up): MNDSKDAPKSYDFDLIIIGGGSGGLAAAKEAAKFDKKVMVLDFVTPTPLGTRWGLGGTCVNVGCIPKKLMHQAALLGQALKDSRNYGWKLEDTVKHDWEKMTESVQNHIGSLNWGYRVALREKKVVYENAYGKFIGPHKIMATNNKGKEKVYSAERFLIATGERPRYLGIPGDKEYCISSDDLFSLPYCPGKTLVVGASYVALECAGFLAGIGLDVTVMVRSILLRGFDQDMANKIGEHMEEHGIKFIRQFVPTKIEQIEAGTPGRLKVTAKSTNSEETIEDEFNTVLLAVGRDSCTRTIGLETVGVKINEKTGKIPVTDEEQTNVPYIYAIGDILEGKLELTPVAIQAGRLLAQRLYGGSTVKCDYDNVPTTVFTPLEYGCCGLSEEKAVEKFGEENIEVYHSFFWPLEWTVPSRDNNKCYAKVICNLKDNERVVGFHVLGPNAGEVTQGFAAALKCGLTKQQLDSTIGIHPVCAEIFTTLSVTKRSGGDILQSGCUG
Sequence of M-phase phosphoprotein 8 (Homo sapiens) (Q99549 whole entry, looked up): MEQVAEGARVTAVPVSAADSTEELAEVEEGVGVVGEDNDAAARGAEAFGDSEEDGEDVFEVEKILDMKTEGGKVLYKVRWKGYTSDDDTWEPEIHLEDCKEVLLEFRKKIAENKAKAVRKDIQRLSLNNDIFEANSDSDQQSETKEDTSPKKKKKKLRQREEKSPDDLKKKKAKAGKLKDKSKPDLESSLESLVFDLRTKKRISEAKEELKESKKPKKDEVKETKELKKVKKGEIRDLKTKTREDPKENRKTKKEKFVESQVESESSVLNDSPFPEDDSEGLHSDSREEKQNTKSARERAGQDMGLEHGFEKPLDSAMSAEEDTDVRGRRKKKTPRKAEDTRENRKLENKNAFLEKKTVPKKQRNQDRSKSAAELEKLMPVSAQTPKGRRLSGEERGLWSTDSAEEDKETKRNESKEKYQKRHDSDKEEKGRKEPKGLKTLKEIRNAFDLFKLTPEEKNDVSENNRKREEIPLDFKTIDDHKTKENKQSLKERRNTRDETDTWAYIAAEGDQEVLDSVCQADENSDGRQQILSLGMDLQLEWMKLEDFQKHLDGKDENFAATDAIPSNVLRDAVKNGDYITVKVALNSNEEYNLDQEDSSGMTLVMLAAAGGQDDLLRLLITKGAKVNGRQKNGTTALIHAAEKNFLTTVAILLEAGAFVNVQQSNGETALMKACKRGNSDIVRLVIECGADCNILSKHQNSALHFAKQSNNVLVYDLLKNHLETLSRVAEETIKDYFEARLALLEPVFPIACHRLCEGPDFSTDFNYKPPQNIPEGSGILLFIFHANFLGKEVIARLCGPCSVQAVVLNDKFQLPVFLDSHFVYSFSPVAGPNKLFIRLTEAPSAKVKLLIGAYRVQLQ
Sequence of Flap endonuclease 1 (Homo sapiens) (P39748 whole entry, looked up): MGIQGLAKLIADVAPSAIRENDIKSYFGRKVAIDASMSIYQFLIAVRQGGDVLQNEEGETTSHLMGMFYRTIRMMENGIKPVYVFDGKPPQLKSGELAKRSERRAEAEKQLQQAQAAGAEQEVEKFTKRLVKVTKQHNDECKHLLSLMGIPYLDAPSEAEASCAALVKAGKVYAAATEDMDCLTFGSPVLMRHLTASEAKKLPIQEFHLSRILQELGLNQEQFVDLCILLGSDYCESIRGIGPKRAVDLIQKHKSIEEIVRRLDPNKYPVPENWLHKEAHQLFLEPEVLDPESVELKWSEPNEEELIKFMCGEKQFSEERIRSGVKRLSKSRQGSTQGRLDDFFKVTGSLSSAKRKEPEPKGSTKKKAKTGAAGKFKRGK
Sequence of DNA polymerase III PolC-type (Bacillus subtilis (strain 168)) (P13267 whole entry, looked up): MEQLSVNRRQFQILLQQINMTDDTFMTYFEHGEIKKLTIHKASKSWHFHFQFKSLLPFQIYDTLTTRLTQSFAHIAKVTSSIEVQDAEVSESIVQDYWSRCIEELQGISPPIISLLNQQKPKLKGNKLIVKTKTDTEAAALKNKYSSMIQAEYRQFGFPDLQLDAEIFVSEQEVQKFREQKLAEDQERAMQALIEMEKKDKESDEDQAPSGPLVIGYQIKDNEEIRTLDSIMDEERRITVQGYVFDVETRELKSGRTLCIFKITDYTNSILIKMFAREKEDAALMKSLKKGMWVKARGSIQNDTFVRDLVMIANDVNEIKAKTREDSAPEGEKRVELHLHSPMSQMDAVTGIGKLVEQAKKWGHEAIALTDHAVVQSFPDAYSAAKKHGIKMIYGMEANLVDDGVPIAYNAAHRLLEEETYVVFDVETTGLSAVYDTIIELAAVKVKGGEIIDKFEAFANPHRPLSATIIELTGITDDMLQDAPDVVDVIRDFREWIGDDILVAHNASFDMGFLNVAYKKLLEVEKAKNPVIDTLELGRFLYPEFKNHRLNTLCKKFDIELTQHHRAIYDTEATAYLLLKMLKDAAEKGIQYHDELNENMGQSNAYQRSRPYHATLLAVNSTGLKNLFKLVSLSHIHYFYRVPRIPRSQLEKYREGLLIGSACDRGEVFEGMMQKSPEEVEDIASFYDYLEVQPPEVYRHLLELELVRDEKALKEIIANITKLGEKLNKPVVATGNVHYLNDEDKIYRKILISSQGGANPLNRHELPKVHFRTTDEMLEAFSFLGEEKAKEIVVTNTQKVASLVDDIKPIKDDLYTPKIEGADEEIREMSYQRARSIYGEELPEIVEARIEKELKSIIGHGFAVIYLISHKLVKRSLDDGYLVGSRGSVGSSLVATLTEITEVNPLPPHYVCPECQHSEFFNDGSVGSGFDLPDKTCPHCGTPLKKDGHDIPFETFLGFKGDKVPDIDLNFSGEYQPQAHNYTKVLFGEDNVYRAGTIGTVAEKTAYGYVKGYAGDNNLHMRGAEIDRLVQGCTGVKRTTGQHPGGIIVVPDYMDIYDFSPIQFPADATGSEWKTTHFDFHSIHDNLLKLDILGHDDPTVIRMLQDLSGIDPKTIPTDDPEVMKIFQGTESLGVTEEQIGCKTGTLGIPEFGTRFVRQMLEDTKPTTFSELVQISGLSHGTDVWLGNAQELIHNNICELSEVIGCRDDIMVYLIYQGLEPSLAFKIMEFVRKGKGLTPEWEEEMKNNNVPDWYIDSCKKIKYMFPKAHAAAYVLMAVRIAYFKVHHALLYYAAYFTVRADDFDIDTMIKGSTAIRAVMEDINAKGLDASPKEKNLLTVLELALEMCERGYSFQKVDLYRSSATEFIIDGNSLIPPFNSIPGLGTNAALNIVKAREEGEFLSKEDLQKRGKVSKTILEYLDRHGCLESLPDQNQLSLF
Sequence of ATP-dependent 6-phosphofructokinase (Trypanosoma brucei brucei) (O15648 whole entry, looked up): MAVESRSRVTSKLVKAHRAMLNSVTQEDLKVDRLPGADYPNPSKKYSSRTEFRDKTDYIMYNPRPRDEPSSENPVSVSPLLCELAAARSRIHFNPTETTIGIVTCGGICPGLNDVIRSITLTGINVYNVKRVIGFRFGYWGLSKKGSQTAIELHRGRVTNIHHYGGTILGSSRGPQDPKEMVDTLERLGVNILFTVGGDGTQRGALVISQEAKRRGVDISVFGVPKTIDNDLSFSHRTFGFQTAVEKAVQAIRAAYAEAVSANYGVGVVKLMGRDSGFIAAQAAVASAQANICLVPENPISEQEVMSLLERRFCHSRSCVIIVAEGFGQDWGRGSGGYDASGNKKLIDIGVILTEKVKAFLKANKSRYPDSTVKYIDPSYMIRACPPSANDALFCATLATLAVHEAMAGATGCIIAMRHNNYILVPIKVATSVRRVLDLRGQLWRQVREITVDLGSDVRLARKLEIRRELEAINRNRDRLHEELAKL
Sequence of Chromobox protein homolog 1 (Homo sapiens) (P83916 whole entry, looked up): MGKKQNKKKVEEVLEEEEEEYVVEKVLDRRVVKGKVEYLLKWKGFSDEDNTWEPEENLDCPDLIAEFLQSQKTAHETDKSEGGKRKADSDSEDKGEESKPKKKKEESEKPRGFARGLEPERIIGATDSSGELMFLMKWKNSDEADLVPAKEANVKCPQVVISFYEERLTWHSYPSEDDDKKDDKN

Regarding `CSc1ccc2c(c1)N(CCC1CCCCN1C)c1ccccc1S2` (configuration not stated), the Potency entry in experiment [1], in [8], in experiment [9] and in experiment [12] was “inactive” in each case. Also, the compound was classed as inactive in [2], in [3], in experiment [4], in [5], in experiment [6] and in [7]. In addition, the Potency is 11.2 µM (active) in [10] and 28.2 µM (active) in experiment [11].

In the case of `NC1CCN(c2cccc(Cl)n2)CC1`, the Potency entry in experiment [1], in [13], in experiment [14], in experiment [15], in [18] and in [19] was “inactive” each time. For the same compound, the Potency entry in experiment [20], in experiment [8], in experiment [9], in [10], in [11] and in experiment [12] was “inactive” throughout. In addition, the outcome in [16], in experiment [3], in experiment [4], in experiment [5], in experiment [17] and in [6] was inactive. In addition, in experiment [7], the result was inactive.

Take `CN(C)CCC=C1c2ccccc2CCc2ccccc21`: the Potency result in [1], in experiment [13], in [14], in experiment [18], in [19] and in experiment [8] was “inactive” each time. Further, the Potency entry in [9] and in [12] was “inactive” each time. Besides, the outcome in [2], in experiment [16], in experiment [3], in [4], in experiment [5] and in [6] was inactive. Further, in experiment [7], the result was inactive.

`C[C@H]1O[C@@H](n2cc(F)c(=O)[nH]c2=O)[C@H](O)[C@@H]1O`: the Potency entry in experiment [1], in experiment [19], in experiment [20] and in experiment [10] was “inactive” each time. The result in experiment [2] and in [16] was inactive.

Regarding `CC(C(O)c1ccc(O)cc1)N1CCC(Cc2ccccc2)CC1` (configuration not stated), the Potency entry in experiment [1], in experiment [13], in [14], in [18], in experiment [8] and in experiment [9] was “inactive” each time. Also, the Potency entry in experiment [10], in experiment [11] and in experiment [12] was “inactive” each time. Further, the outcome in experiment [2], in experiment [3], in [4], in experiment [5], in experiment [6] and in [7] was inactive. The Potency in [15] is 11.7 µM (active); in experiment [20] it was 4.65 µM (active).

Take `CSc1ccc2c(c1)C(N1CCN(C)CC1)Cc1ccccc1S2` (configuration not stated): the Potency result in [1], in experiment [18], in [8], in experiment [9] and in [12] was “inactive” throughout. The result in experiment [2], in experiment [3], in experiment [4], in experiment [5], in [6] and in [7] was inactive. The Potency was 44.7 µM (active) in [10] and 39.8 µM (active) in [11].

For the compound `CCN(CC)CCOC(=O)C1(C2CCCCC2)CCCCC1`, the Potency result in experiment [1], in experiment [13], in experiment [14], in [15], in experiment [18] and in experiment [19] was “inactive” each time. Moreover, the Potency result in experiment [20], in experiment [8], in [9], in experiment [10], in [11] and in experiment [12] was “inactive” in each case. Also, the result in experiment [2], in experiment [16], in [3], in [4], in [5] and in experiment [17] was inactive. Besides, the compound was called inactive in experiment [6] and in experiment [7].
